Rows were chosen to be rich in hits. Some 2.4% of all compounds tested hit in one or more screens of this group.
POLK inh: qHTS for Inhibitors of Polymerase Kappa; hit rate 0.53% among 400,000; Potency, µM (top dose mostly 107 µM), actives largely listed as inhibitors; purified Pol kappa, fluorescent DNA synthesis assay, 10 min; AID 588579, 2011; DNA polymerase kappa (Homo sapiens), Q9UBT6
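10 nM Pol kappa preincubated 15 min at room temperature with compounds, then reaction started with substrate at 50 nM final. Fluorescence read kinetically at 0 and 10 min; buffer-only wells served as negative control.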
POLI inh: qHTS for Inhibitors of Polymerase Iota | Pol iota fluorescent replication assay, 10 min | AID 588590, 2011 | Potency, µM (doses to about 115 µM), hits mostly inhibitors | hit rate 1% among 390,000 | DNA polymerase iota (Homo sapiens), Q9UNA4
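Fluorescent replication assay read twice, at 0 min and 10 min after adding 50 nM (final) substrate. Enzyme (10 nM) and compounds were first incubated 15 min at room temperature; enzyme-free buffer wells were negative controls.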
Pol eta inh: qHTS for Inhibitors of Polymerase Eta. DNA polymerase eta (Homo sapiens), Q9Y253. recombinant Pol eta, fluorescent DNA replication assay. hit rate 1.2% among 390,000. Potency, µM (doses to about 114 µM), hits mostly inhibitors
Target sequence (Q9Y253 whole entry, looked up): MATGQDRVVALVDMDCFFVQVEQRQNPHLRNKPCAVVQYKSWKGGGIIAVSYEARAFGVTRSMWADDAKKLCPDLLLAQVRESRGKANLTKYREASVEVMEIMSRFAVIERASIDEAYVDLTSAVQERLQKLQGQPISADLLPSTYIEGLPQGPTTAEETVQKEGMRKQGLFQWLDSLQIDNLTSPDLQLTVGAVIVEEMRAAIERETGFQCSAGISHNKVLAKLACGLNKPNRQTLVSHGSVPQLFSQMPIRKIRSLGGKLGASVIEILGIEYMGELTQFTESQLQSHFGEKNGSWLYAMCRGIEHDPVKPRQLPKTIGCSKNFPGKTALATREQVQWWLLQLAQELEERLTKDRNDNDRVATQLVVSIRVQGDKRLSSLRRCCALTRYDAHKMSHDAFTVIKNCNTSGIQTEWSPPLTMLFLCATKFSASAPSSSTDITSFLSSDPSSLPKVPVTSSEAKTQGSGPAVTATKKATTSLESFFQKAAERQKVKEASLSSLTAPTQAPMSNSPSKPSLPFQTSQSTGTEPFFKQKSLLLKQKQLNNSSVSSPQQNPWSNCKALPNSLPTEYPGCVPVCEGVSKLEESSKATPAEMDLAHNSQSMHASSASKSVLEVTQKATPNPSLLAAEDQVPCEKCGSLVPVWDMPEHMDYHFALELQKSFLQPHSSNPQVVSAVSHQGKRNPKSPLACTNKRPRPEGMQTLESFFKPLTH
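Pol eta at 10 nM preincubated with compounds 15 min at room temperature; reaction started with fluorescent substrate (50 nM final) and read kinetically at 0 and 10 min.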
Pol beta inh: qHTS Assay for Inhibitors of DNA Polymerase Beta | P06746 | Pol beta primer extension/strand displacement, fluorescence kinetic | Potency, µM (series often up to 114 µM), most hits filed as inhibitors | hit rate 1.3% among 340,000
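Pol beta (10 nM) was preincubated with compound for 15 min at room temperature. The reaction was then started with 50 nM substrate and read immediately and after a further 10 min at room temperature.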
FEN1 inhibitor: qHTS Assay for the Inhibitors of Human Flap endonuclease 1 (FEN1); P39748; Recombinant FEN1 flap cleavage, fluorescence, 15 min; Potency, µM (top dose mostly 114 µM), most hits filed as inhibitors; hit rate 0.35% among 390,000; AID 588795, 2011; also: nearly all actives have a fitted effect of over 65% in size
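FEN1 at 10 nM preincubated with compounds 15 min at room temperature, then flap DNA substrate added at 50 nM final. Signal read at 0 and 15 min; concentration-response fitted with four-parameter Hill equation.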
WRN inhibitor: qHTS for Inhibitors of WRN Helicase | Bifunctional 3'-5' exonuclease/ATP-dependent helicase WRN (Homo sapiens), Q14191 | WRN helicase unwinding, fluorescent forked duplex, kinetic | Potency, µM (titrated, usually from 114 µM), actives largely listed as inhibitors | hit rate 0.46% among 360,000; also: nearly all actives have a fitted effect of over 55% in size
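Enzyme (20 nM final) and test compound sit together 15 min at room temperature before substrate addition. Substrate is a single-forked duplex oligonucleotide (100 nM) labelled with fluorophore and quencher, with 2 mM ATP; helicase unwinding raises red fluorescence, read kinetically.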
A number is an active result; [ ] = dose if it differs, or a comment. Calls follow the shape of the dose curve; as a rule, active = well fitted curve in the direction sought with a large enough effect; inconclusive = small, poorly fitted or top-dose-only effect, or another doubt; inactive = no such curve, though single readings can be large; an effect the other way counts as inactive or inconclusive.

How did O=C1Nc2ccccc2Oc2cc([N+](=O)[O-])ccc21 do in these assays?
POLK inh: inactive; POLI inh: inactive; Pol eta inh: 50.1µM; Pol beta inh: inconclusive; FEN1 inhibitor: inactive; WRN inhibitor: inactive[11.6 µM]

What do the screens show for `O=C1OCCC1Sc1nc2ccccc2c(=O)n1-c1ccc(F)cc1` (stereo not drawn)?
POLK inh: inactive; POLI inh: inactive; Pol eta inh: inactive; Pol beta inh: inactive; FEN1 inhibitor: inactive; WRN inhibitor: inactive

What do the screens show for `COc1cc2c(NC3CCN(C)CC3)nc(N3CCCN(C)CC3)nc2cc1OCCCCN(C)C`?
POLK inh: inactive; POLI inh: inconclusive; FEN1 inhibitor: 28µM

How did O=c1cc(CSc2nnc(COc3ccccc3Cl)o2)nc2sccn12 do in these assays?
POLK inh: inactive; POLI inh: inactive; Pol eta inh: inactive; Pol beta inh: 35.5µM; FEN1 inhibitor: inactive; WRN inhibitor: inactive

How did N#C/C(=C\c1ccc(Sc2nc3ccccc3[nH]2)o1)c1ccccc1 do in these assays?
POLK inh: inactive; POLI inh: inactive; Pol eta inh: inconclusive; Pol beta inh: inactive; FEN1 inhibitor: inactive; WRN inhibitor: inactive

Results for COc1cccc(Cn2c(=O)c(C)nc3cnc(OCc4ccccc4)nc32)c1 ?
POLK inh: inactive

What do the screens show for `COc1ccc(NC(=O)Cn2cc(C(=O)c3ccc(C)c(C)c3)c(=O)c3cc(OC)ccc32)cc1`?
POLK inh: inactive; POLI inh: inactive; Pol eta inh: inactive; Pol beta inh: inactive; FEN1 inhibitor: inactive

What do the screens show for `O=C(/C=C/c1ccc(F)cc1)c1cc(Br)ccc1O`?
POLK inh: inactive; POLI inh: inactive; Pol eta inh: inactive; Pol beta inh: inactive; FEN1 inhibitor: inactive; WRN inhibitor: inactive

What do the screens show for `COc1ccc(-n2c(C)cc(/C=N/Nc3nnc(C)n3N)c2C)cc1`?
POLK inh: inactive; POLI inh: 22µM; Pol eta inh: inactive; Pol beta inh: inactive; FEN1 inhibitor: inactive; WRN inhibitor: inactive

How did CC1(C)C=Cc2c(c3c(c4c(=O)c(-c5ccc(O)cc5)coc24)OC(C)(C)CC3)O1 do in these assays?
POLK inh: inactive; POLI inh: inactive; Pol eta inh: inactive; Pol beta inh: 11.2µM; FEN1 inhibitor: inactive; WRN inhibitor: inactive

How did O=C(COc1ccccc1C(=O)Nc1ccccc1)Nc1cccc(Cl)c1 do in these assays?
POLK inh: inactive; POLI inh: inactive; FEN1 inhibitor: inactive

What do the screens show for `N#CC(C#N)=C1C=C2C=C(N3CCCCC3)CCC2CC1` (stereo not drawn)?
POLK inh: inactive; POLI inh: inconclusive; Pol eta inh: 79µM; Pol beta inh: 50µM; FEN1 inhibitor: inconclusive; WRN inhibitor: inconclusive

Results for CCCN1CNc2c(c(=O)[nH]c(=S)n2CCc2c(OC)cccc2OC)C1 ?
POLK inh: inactive; POLI inh: inactive; FEN1 inhibitor: inactive

What do the screens show for `NC(=O)c1ccsc1NC(=O)COC(=O)c1ccccc1F`?
POLK inh: inactive; POLI inh: 79.4µM; Pol eta inh: inactive; FEN1 inhibitor: inactive; WRN inhibitor: inactive

What do the screens show for `CCC(=O)Nc1ccc(S(=O)(=O)NCc2cccn2Cc2cccc(C)c2)cc1`?
POLK inh: inactive; POLI inh: 89.1µM; Pol eta inh: inactive; Pol beta inh: inactive; FEN1 inhibitor: inactive

How did COC(=O)CCSc1cc(NCCOC(C)=O)c([N+](=O)[O-])c2nonc12 do in these assays?
POLK inh: inactive; POLI inh: inconclusive; Pol eta inh: inconclusive; Pol beta inh: inactive; FEN1 inhibitor: inconclusive; WRN inhibitor: inactive

What do the screens show for `COc1ccc(N(C)S(=O)(=O)c2c(C)[nH]c(=O)[nH]c2=O)c(OC)c1`?
POLK inh: inactive; POLI inh: 89µM; Pol eta inh: inactive; Pol beta inh: inactive; FEN1 inhibitor: inactive; WRN inhibitor: inactive

Results for COc1ccc(-c2nc3ccc(C4=C(C)CC(=O)NN4)cc3[nH]2)cc1 ?
POLK inh: inactive[19.4 µM]

What do the screens show for `O=S(=O)(c1ccc(Cl)cc1)N1CCCC(c2nc(-c3ccc(F)cc3)no2)C1` (stereo not drawn)?
POLK inh: inactive; POLI inh: inactive; Pol eta inh: inactive; FEN1 inhibitor: inactive; WRN inhibitor: inactive

How did O=C(C1COc2ccccc2O1)N1CCCC1 (stereo not drawn) do in these assays?
POLK inh: inactive; POLI inh: inactive; Pol eta inh: inactive; Pol beta inh: inactive; FEN1 inhibitor: inactive; WRN inhibitor: inactive

How did COc1ccc(NC(=O)Cn2c(=O)n(CCCCCC(=O)NCc3ccc4c(c3)OCO4)c(=O)c3sccc32)cc1Cl do in these assays?
POLK inh: inactive; POLI inh: inactive; Pol eta inh: inactive; Pol beta inh: inactive; FEN1 inhibitor: 89µM

What do the screens show for `O=C(O)c1ccccc1OS(=O)(=O)O`?
POLK inh: inactive

What do the screens show for `O=C(Nc1ccccc1)c1ccccc1NS(=O)(=O)c1ccc(Cl)s1`?
POLK inh: inactive; POLI inh: inactive; Pol eta inh: inactive; Pol beta inh: inactive; FEN1 inhibitor: inactive; WRN inhibitor: inactive

What do the screens show for `COc1ccc(OC)c(/C=C/c2c3ccccc3cc[n+]2C)c1`?
POLK inh: inactive; POLI inh: inactive; FEN1 inhibitor: inactive

What do the screens show for `CCCCCCC[n+]1c(/C=C/c2ccc(N(C)C)cc2)sc2ccccc21`?
POLK inh: 40µM; POLI inh: 79µM; FEN1 inhibitor: 35µM

What do the screens show for `CN(C)c1nc(N/N=C/c2ccccc2O)nc(Nc2ccc(F)cc2)n1`?
POLK inh: inconclusive; POLI inh: inactive; Pol eta inh: 79µM; Pol beta inh: inconclusive; FEN1 inhibitor: inactive; WRN inhibitor: inactive

How did CCCc1nn2c(=O)cc(COC(=O)c3cccc(NC(=O)c4cccs4)c3)nc2s1 do in these assays?
POLK inh: inactive; POLI inh: inconclusive; Pol eta inh: inactive; Pol beta inh: 3.5µM; FEN1 inhibitor: inactive
